Reference: the supplement of paper PMC11732987, “Enantioselective OTUD7B fragment discovery through chemoproteomics screening and high-throughput optimisation” (Communications Chemistry, 2025)

Key:
Experiment in all cases: log2 ratio of Biotin-Ahx-Ub-VS probe labelling (compound/DMSO); higher = less target engagement, active = hit call of the paper (q ≤ 0.05, log2 ratio ≤ -1)
Settings in all cases: treatment time: 3 h
[1] = compound: CCC1N(CCc2sccc12)C(=O)CCl
Procedure, shortened: (§1)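 DUBs in HEK293T lysate were labelled with Biotin-Ahx-Ub-VS (0.5 µM final, 1 h) after a 3 h treatment with compound at 50 or 200 µM or with DMSO, done in triplicate on 495 µg of lysate per sample. NeutrAvidin-enriched proteins were digested with LysC and trypsin and run by diaPASEF LC-MS/MS. Median-normalised label-free quantities gave average base-two log ratios of compound to DMSO by unpaired t-test, restricted to proteins with at least 2 unique peptides.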

[2] = compound: CN1c2ccccc2C(CS1(=O)=O)NC(=O)CCl
Procedure, shortened: as §1

[3] = compound: Cl.ClCC(=O)N1CCc2ncncc2C1
Procedure, shortened: as §1

[4] = compound: Cl.Cn1ncc2C(CCCc12)NC(=O)CCl
Procedure, shortened: as §1

[5] = compound: ClCC(=O)NC1CCOc2ccccc12
Procedure, shortened: as §1

[6] = compound: ClCC(=O)NC1CCCc2ccccc12
Procedure, shortened: (§2)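 Average ratios of compound to vehicle were obtained by unpaired t-test. Beforehand, 495 µg samples of HEK293T lysate in buffer with protease inhibitors were treated in triplicate with compound over a concentration series or vehicle for 3 h, then with 0.5 µM final Biotin-Ahx-Ub-VS for 1 h. Labelled deubiquitinases were NeutrAvidin-enriched, digested and quantified label-free by diaPASEF LC-MS/MS in Spectronaut, normalised to the global median. Values are log2 and cover proteins with at least two unique peptides.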

[7] = compound: ClCC(=O)N[C@@H]1CCCc2ccccc12
Procedure, shortened: as §2

[8] = compound: ClCC(=O)N[C@H]1CCCc2ccccc12
Procedure, shortened: as §2

[9] = compound: CCC1N(CCc2cc(OC)c(Cl)cc12)C(=O)CCl
Procedure, shortened: as §1

[10] = compound: CCCC1N(CCc2cc(OC)c(OC)cc12)C(=O)CCl
Procedure, shortened: as §1

Measured: log2 ratio of Biotin-Ahx-Ub-VS probe labelling

USP4 (UniProt Q13107)
Chain of UniProt Q13107 (Q13107 whole entry): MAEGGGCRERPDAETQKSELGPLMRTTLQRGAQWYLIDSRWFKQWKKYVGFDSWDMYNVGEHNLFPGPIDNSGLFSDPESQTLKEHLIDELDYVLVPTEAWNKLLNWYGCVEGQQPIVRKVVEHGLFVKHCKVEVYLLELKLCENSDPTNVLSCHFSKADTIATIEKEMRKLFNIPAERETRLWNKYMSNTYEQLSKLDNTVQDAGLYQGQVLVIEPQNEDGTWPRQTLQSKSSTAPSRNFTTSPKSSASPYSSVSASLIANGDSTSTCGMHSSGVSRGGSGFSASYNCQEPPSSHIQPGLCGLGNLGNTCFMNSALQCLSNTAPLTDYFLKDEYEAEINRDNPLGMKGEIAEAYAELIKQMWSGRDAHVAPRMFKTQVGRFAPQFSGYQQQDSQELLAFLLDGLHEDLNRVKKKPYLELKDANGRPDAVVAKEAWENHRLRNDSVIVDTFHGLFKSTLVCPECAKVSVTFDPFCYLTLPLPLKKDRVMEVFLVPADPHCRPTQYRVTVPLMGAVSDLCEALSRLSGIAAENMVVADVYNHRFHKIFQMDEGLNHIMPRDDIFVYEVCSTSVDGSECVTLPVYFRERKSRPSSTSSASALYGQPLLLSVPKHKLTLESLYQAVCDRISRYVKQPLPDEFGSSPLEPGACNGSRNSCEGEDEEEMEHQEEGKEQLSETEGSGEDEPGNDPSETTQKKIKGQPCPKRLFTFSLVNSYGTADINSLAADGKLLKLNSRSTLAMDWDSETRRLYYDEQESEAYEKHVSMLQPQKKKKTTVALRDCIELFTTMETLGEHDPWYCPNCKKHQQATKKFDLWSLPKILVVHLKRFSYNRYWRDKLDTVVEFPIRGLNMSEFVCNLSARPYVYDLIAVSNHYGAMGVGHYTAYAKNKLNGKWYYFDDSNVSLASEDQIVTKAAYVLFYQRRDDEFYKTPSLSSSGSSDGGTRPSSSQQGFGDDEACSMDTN
active: [3]; compound concentration: 200uM -1.33 | [9]; compound concentration: 50uM -1.04
inactive: [1]; compound concentration: 50uM -0.339 | [1]; compound concentration: 200uM -0.482 | [2]; compound concentration: 50uM -0.215 | [2]; compound concentration: 200uM 0.178 | [3]; compound concentration: 50uM -0.548 | [4]; compound concentration: 50uM -0.0561 | [4]; compound concentration: 200uM 0.256 | [5]; compound concentration: 50uM 0.078 | [5]; compound concentration: 200uM -0.359 | [6]; compound concentration: 0.78uM 0.169 | [6]; compound concentration: 1.56uM 0.0194 | [6]; compound concentration: 3.13uM 0.211 | [6]; compound concentration: 6.25uM 0.184 | [6]; compound concentration: 12.5uM 0.134 | [6]; compound concentration: 25uM 0.0663 | [6]; compound concentration: 50uM -0.0777 | [6]; compound concentration: 100uM -0.146 | [6]; compound concentration: 200uM 0.149 | [7]; compound concentration: 0.78uM 0.155 | [7]; compound concentration: 1.56uM 0.0643 | [7]; compound concentration: 3.13uM 0.0496 | [7]; compound concentration: 6.25uM -0.232 | [7]; compound concentration: 12.5uM -0.312 | [7]; compound concentration: 25uM 0.121 | [7]; compound concentration: 50uM -0.0633 | [7]; compound concentration: 100uM 0.0515 | [7]; compound concentration: 200uM -0.637 | [8]; compound concentration: 0.78uM 0.0773 | [8]; compound concentration: 1.56uM 0.0727 | [8]; compound concentration: 3.13uM 0.172 | [8]; compound concentration: 6.25uM -0.243 | [8]; compound concentration: 12.5uM 0.0883 | [8]; compound concentration: 25uM -0.0943 | [8]; compound concentration: 50uM 0.0929 | [8]; compound concentration: 100uM -0.0812 | [8]; compound concentration: 200uM -0.126 | [9]; compound concentration: 200uM 0.334 | [10]; compound concentration: 50uM -0.121 | [10]; compound concentration: 200uM -0.75

OTUD6B (UniProt Q8N6M0)
Chain of UniProt Q8N6M0 (Q8N6M0 whole entry): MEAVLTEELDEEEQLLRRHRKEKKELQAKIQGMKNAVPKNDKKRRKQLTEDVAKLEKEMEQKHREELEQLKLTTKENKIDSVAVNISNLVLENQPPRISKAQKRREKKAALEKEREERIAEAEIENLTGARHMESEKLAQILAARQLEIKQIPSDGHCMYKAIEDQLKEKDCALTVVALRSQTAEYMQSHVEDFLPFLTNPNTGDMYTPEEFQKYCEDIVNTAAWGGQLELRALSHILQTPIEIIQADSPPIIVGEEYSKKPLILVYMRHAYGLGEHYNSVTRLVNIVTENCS
inactive: [1]; compound concentration: 50uM -0.125 | [1]; compound concentration: 200uM -0.283 | [2]; compound concentration: 50uM -0.286 | [2]; compound concentration: 200uM -0.251 | [3]; compound concentration: 50uM -0.254 | [3]; compound concentration: 200uM -0.722 | [4]; compound concentration: 50uM 0.122 | [4]; compound concentration: 200uM -0.00452 | [5]; compound concentration: 50uM 0.0287 | [5]; compound concentration: 200uM -0.0666 | [6]; compound concentration: 0.78uM -0.127 | [6]; compound concentration: 1.56uM -0.0797 | [6]; compound concentration: 3.13uM -0.201 | [6]; compound concentration: 6.25uM -0.105 | [6]; compound concentration: 12.5uM -0.198 | [6]; compound concentration: 25uM -0.128 | [6]; compound concentration: 50uM -0.0883 | [6]; compound concentration: 100uM -0.038 | [6]; compound concentration: 200uM -0.209 | [7]; compound concentration: 0.78uM -0.264 | [7]; compound concentration: 1.56uM -0.2 | [7]; compound concentration: 3.13uM -0.167 | [7]; compound concentration: 6.25uM -0.186 | [7]; compound concentration: 12.5uM -0.156 | [7]; compound concentration: 25uM -0.268 | [7]; compound concentration: 50uM -0.175 | [7]; compound concentration: 100uM -0.224 | [7]; compound concentration: 200uM -0.168 | [8]; compound concentration: 0.78uM -0.139 | [8]; compound concentration: 1.56uM -0.177 | [8]; compound concentration: 3.13uM -0.0832 | [8]; compound concentration: 6.25uM -0.0276 | [8]; compound concentration: 12.5uM -0.0686 | [8]; compound concentration: 25uM -0.159 | [8]; compound concentration: 50uM 0.0307 | [8]; compound concentration: 100uM -0.0663 | [8]; compound concentration: 200uM -0.229 | [9]; compound concentration: 50uM 0.0279 | [9]; compound concentration: 200uM -0.78 | [10]; compound concentration: 50uM -0.398 | [10]; compound concentration: 200uM -0.676
